Several values for one entry are separate records, joined by “and”; a condition that tells them apart may be missing. Equal values may be shown once. Screen size: about 16,000 compounds; about 5,700 (36%) were called active. Roughly 24% stayed inconclusive and do not appear here. Calls come from the whole dose curve; as a rule, active = well fitted curve in the direction sought with a large enough effect; inconclusive = small, poorly fitted or top-dose-only effect, or effect the other way; inactive = no such curve, though single readings can be large or run the other way. The list shows a part of the results.
% is set by controls: 0 for no effect and ±100 for the full control effect.

Cytochrome P450 1A2 (Homo sapiens), sequence (P05177 whole entry, looked up): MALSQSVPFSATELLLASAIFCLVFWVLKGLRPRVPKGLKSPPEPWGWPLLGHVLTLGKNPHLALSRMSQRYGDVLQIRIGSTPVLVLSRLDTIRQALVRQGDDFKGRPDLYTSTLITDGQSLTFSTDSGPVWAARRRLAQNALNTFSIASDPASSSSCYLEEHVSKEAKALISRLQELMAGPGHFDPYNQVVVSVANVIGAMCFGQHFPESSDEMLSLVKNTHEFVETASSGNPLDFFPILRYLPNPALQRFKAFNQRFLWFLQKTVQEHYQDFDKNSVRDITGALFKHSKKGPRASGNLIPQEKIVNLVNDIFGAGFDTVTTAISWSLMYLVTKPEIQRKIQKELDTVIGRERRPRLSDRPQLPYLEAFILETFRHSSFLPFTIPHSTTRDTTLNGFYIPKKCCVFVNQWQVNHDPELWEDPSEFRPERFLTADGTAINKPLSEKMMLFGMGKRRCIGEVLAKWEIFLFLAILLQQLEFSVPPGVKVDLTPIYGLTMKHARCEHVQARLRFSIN

This assay has as its target Cytochrome P450 1A2 (Homo sapiens) (UniProt P05177). The assay can be described thus: Cytochrome panel assay with activity outcomes. The settings on record: recombinant CYP, pro-luciferin dealkylation, luminescence, p450-cyp1a2; series mostly up to 57.1 µM; activity, negative = inhibition: at the top concentration.
Turning to `c1ccc2c([C@@H]3CCN(CCN4CCOCC4)C3)c[nH]c2c1`, the activity, negative = inhibition is -9.42% [at 11.4 µM] (inactive). On the same count and under the same terms, next, `O=P(Nc1c(Cl)cccc1Cl)(c1ccccc1)c1nc2c(s1)CCCC2` (stereo unspecified): -1.03% (inactive); `CC(=Nc1c(C)n(C)n(-c2ccccc2)c1=O)c1c(O)n(Cc2ccccc2)c(=O)[nH]c1=O`: -6.48% (inactive). The AC50 is the concentration giving half of the maximal activity seen. Take `CN1C2C=C3C(C#N)=C(N)C(C#N)(C#N)[C@H](c4c(F)cccc4F)[C@H]3C1CC2` (stereo partly specified): the “activity, negative = inhibition” value was -20.5% (inactive). As to `C[C@@]12CC[C@H](O)C[C@@H]1CC[C@H]1[C@H]2CC[C@@]2(C)[C@@H](C3=CC(=O)OC3)CC[C@]12O`, the “activity, negative = inhibition” value was -0.912% [at 25.6 µM] (inactive). For the molecule `CCNC(=O)[C@@H]1O[C@@H](n2cnc3c(N)ncnc32)[C@@H](O)[C@H]1O`, the “activity, negative = inhibition” value is 4.94% (inactive). For the molecule `O=C(c1ccccc1F)c1cn(Cc2ccccc2)c2ccccc12`, the AC50 is 7.08 µM (active).

As for `CO[C@@H]([CH2][Hg])CN1C(=O)c2ccccc2S1(=O)=O.Cn1c(=O)c2nc[nH]c2n(C)c1=O`, the activity, negative = inhibition is -22% [at 2.29 µM] (inactive). With `CC(=O)N[C@@H]1CCSC1=O`, the AC50 result was “inactive”. The same measure, in the same setting: next, `O=C(Nc1cccc(C(F)(F)F)c1)c1cccn(Cc2ccc3c(c2)OC(F)(F)O3)c1=O`: 3.16 µM (active). On to `COc1ccc2c(c1)CN([C@H](C)[C@@H]1CC[C@@H]3[C@H]4CC[C@H]5C[C@@H](O)CC[C@@]5(C)[C@H]4CC[C@]31C)CO2`, for which the activity, negative = inhibition is -17.9% [at 2.29 µM] (inactive). Turning to `O=C(O)c1cc(N=Nc2ccc([As](=O)(O)O)cc2)ccc1O`, the activity, negative = inhibition was -9.91% [at 11.4 µM] (inactive). Regarding `CCOP(=O)(OCC)C(NC(=O)C(Cl)Cl)C(Cl)(Cl)Cl` (stereo unspecified), the “activity, negative = inhibition” value is -3.49% (inactive). On to `CS(=N)(=O)CC[C@@H](N)C(=O)O` (stereo partly specified), for which the AC50 entry is “inactive”.

On to `Cc1ncsc1CCCl`, for which the AC50 was 31.6 µM (active). For the molecule `O=c1[nH]oc2c1CCNC2`, the AC50 result is “inactive”.

Turning to `CCC(=O)Nc1ccc(N2CCN(CC)CC2)c(Cl)c1`, the “activity, negative = inhibition” value was 5.31% (inactive). Turning to `CCOP(=O)(CN(CC)CCNP(=O)(OCC)OCC)OCC`, the “activity, negative = inhibition” value is 27.4% (inactive). For the molecule `COc1ccc2[nH]cc(CCN(C)C)c2c1`, the AC50 was 15.8 µM (active). Take `CCN(CC)C(=O)N[C@H]1C[C@H]2c3cccc4[nH]cc(c34)C[C@@H]2N(C)C1`: the “activity, negative = inhibition” value was -12.5% (inactive). Take `CN1C(=O)CCS(=O)(=O)[C@@H]1c1ccc(Cl)cc1`: the activity, negative = inhibition is 18.2% [at 25.6 µM] (inactive). Regarding `Cc1ccc(-c2nc3ccccc3c(=O)n2-c2ncccc2C)cc1`, the “activity, negative = inhibition” value was -12.2% (inactive). As to `CS(=O)(=O)Nc1ccc(Cc2noc(-c3ccc4[nH]cc(CCN)c4c3)n2)cc1`, the AC50 was 0.0316 µM (active). Regarding `O=c1[nH]cnc2[nH]cc(CN3CCCCC3)c12`, the activity, negative = inhibition is -11.6% [at 11.4 µM] (inactive).

Turning to `C=CCN1CCc2cccc3c2[C@@H]1Cc1ccc(O)c(O)c1-3`, the half-maximal activity concentration (AC50) is 3.16 µM (active). Still for that read-out and setting: next, `C/C(=N\OC(=O)NC(C)C)c1sc(-c2ccccc2)nc1C`: 2 µM (active). Consider `C[As+](C)(c1ccc(Br)c([N+](=O)[O-])c1)c1ccc(Br)c([N+](=O)[O-])c1.O=[N+]([O-])O`, for which the activity, negative = inhibition is -12.7% [at 11.4 µM] (inactive). As to `c1cnc(N2CCC3(CCNCC3)CC2)nc1`, the “activity, negative = inhibition” value is 2.02% (inactive). Still for that read-out and setting: next, `NC[C@@H](Cc1ccccc1)P(=O)(O)O`: -9.3% [at 11.4 µM] (inactive). `C(=NC12CN3CN(CN(C3)C1)C2)c1cccs1`: the “activity, negative = inhibition” value is 3.17% (inactive). Take `Nc1nc(N)c(N=Nc2ccc([As](=O)(O)O)cc2)c(=O)[nH]1`: the activity, negative = inhibition is -14.9% [at 2.29 µM] (inactive). In the case of `C=C(C)[C@H]1CC[C@]2(C(=O)O)CC[C@]3(C)[C@@H](CC[C@H]4[C@@]5(C)CC[C@@H](O)C(C)(C)[C@@H]5CC[C@@]43C)[C@H]12`, the activity, negative = inhibition is 10.2% [at 25.6 µM] (inactive).

With `COC(=O)N1CCC2(CCN(CC(C)C)CC2)CC1`, the “activity, negative = inhibition” value was 14.2% (inactive).

For `c1cncc(CNc2cc(-c3ccc4c(c3)OCO4)ncn2)c1`, the AC50 is 0.251 µM (active). For the molecule `C=CCN1CC[C@]23c4c5ccc(O)c4O[C@@H]2/C(=N/NC(=O)c2ccccc2)CC[C@@]3(O)[C@H]1C5`, the “activity, negative = inhibition” value is -11.8% (inactive). `O=C(O)[C@H]1[O][Sb][O][C@@H](C(=O)O)C1O` (stereo partly specified): the activity, negative = inhibition was -15% [at 2.29 µM] (inactive). The same measure, in the same setting: next, `CC1=C(C)[N+](=O)C2(O)CCCCC2(C)N1[O-]` (stereo unspecified): 12.4% (inactive); `C[C@@]12CC[C@H](O[C@@H]3O[C@H](CO)[C@@H](O)[C@H](O)[C@@H]3O)C[C@@H]1CC[C@H]1[C@H]2CC[C@@]2(C)[C@@H](C3=CCOC3=O)CC[C@]12O`: -11.7% [at 11.4 µM] (inactive).

Regarding `CCOC(=O)Cn1cc(C(=O)c2ccccc2F)c2ccccc21`, the AC50 is 3.55 µM (active).

With `CCC1=C(C[C@H]2NCCc3ccccc32)C[C@@H]2c3cc(OC)c(OC)cc3CCN2C1`, the activity, negative = inhibition is -7.08% [at 11.4 µM] (inactive).

As for `COC(=O)[C@@H]1[C@@H](O)[C@@]2(O)c3c(OC)cc(OC)cc3O[C@@]2(c2ccc(OC)cc2)[C@H]1c1ccccc1`, the activity, negative = inhibition was -2.88% [at 11.4 µM] (inactive).

For the molecule `CN(C)CCCc1c[nH]c2ccccc12`, the “activity, negative = inhibition” value is -12.5% [at 11.4 µM] (inactive). Still for that read-out and setting: next, `[N-]=[N+]=NCC(=O)c1c[nH]c(=O)[nH]c1=O`: 0.0946% [at 2.29 µM] (inactive). With `N=C(N)SCc1ccc(Cl)c2ccccc12` (tested in a mixture with another compound), the AC50 is 251 nM (active) and 158 nM (active).

As for `CCOC(=O)C1=C(C)OC(N)=C(C#N)C12C(=O)N(C)c1ccccc12` (stereo unspecified), the “activity, negative = inhibition” value was 10.1% (inactive). On the same count and under the same terms, next, `O=C(NCP(=O)(O)O)c1cccnc1`: -11.9% [at 11.4 µM] (inactive). Consider `COc1cc([C@@H](O)CN)ccc1O`, for which the “activity, negative = inhibition” value is 2.29% (inactive). On to `COc1ccc2c(c1)[C@]13CCCC[C@@H]1[C@H](C2)NCC3`, for which the “activity, negative = inhibition” value was 3.59% (inactive). On to `Cc1c([C@@H](C)[C@H]2NC[C@H](C)C[C@@H]2O)ccc2c1C[C@@H]1[C@H]2CC=C2C[C@@H](O)CC[C@@]21C`, for which the “activity, negative = inhibition” value is 1.34% [at 2.29 µM] (inactive). On the same count and under the same terms, next, `S=C(Nc1ccc(Cl)cc1)NC1CC2CCCC(C1)N2C1CCCC1` (stereo unspecified): -2.97% (inactive). Take `O=[N+]([O-])c1ccc2nc(N3CCNCC3)ccc2c1`: the concentration at half-maximal activity (AC50) was 2 µM (active).

Source of the values: PubChem BioAssay AID1851 (National Center for Advancing Translational Sciences (NCATS), 2009).
